# Experimental data: ChEMBL document CHEMBL4513216, “Probing the Open Global Health Chemical Diversity Library for Multistage-Active Starting Points for Next-Generation Antimalarials” (ACS Infect Dis, 2020)
# About 8,600 (12%) of roughly 69,000 compounds showed an effect of 50% or more. Shown is part of a subset that was picked to be rich in strong results.
# Tested on: Plasmodium berghei
# Test: Screen against P. berghei liver stage (PbLuc), transformed with Luciferase, at 10uM
# Type: functional, HepG2
# Conditions: tested at 10 uM
row,SMILES,INHIBITION
1,O=C(CO)N1CCCC(c2cc(C(F)(F)F)[nH]n2)C1 (stereo not drawn),6.26%
2,Cn1ncc2ccc(C3CCCN(Cc4cccs4)C3)nc21 (stereo not drawn),20.74%
3,Cc1occc1C(=O)N(CCN(C)C)Cc1ccccn1,51.3%
4,COc1cc(-c2nccn2C(C)CCn2cccn2)cc2c1OCO2 (stereo not drawn),51.3%
5,c1coc(CNc2ncc3c(n2)C2(CCNC2)COC3)c1 (stereo not drawn),29.8%
6,CCSCCn1cc(-c2nccs2)nn1,-17.5%
7,CCOCc1nn(C)c2c1CN(Cc1cccs1)CC2,32.1%
8,Cc1n[nH]c(C)c1CCN(C)C(=O)C(c1cccnc1)N1CCOCC1 (stereo not drawn),-12.5%
9,COc1ccc(-c2ccc(C(=O)N3CCOCC3CC(N)=O)o2)cc1 (stereo not drawn),-71.5%
10,CCn1cc(CN2CCCC(c3[nH]ncc3-c3ccc(F)cc3)C2)cn1 (stereo not drawn),9.52%
11,CS(=O)(=O)N1C[C@@H](O)[C@H](N2CCN(c3ccccc3)CC2)C1,-18.8%
12,Cc1[nH]ncc1CCCNC(=O)Nc1ccc(S(C)(=O)=O)nc1,22.6%
13,CC(C)c1nn(C)cc1CNC1CCOc2ccccc21 (stereo not drawn),31.8%
14,COc1ccc(CN2CCC(C(N)=O)CC2)cc1SC(F)(F)F,52.2%
15,CS(=O)(=O)N[C@@H]1CCO[C@]2(CCN(C(=O)c3cnccn3)C2)C1,32.4%
16,O=C(CN1CCC(Nc2ncccn2)CC1)Nc1ccccc1,66.1%
17,NS(=O)(=O)c1cc(C(=O)N2CCCC(n3ccnc3)C2)cs1 (stereo not drawn),29.4%
18,Cc1cncc(Oc2ccc(CN)cc2)n1,60.5%
19,Cc1cc(C)c2c(c1)C1(CC(=O)Nc3c1cnn3C(C)C)C(=O)N2 (stereo not drawn),-20.5%
20,Cc1cc(C)c(CNC(=O)c2ccc3c(c2)CCC3)c(=O)[nH]1,50.3%
21,NC(=O)c1cc(CC2CCCN(Cc3cnccn3)CC2)ncn1 (stereo not drawn),-0.232%

row,SMILES,INHIBITION
1,NC(=O)c1cc(C2CCCN(C(=O)CCc3ccncc3)C2)n[nH]1 (stereo not drawn),-51.5%
2,CC(C)NC(=O)NC[C@H]1OC[C@@H](NCc2ccccc2O)[C@@H]1O,4.59%
3,CS(=O)(=O)N1C[C@@H](NC(=O)c2ccno2)[C@@H]2OCCC[C@@H]21,36.7%
4,CCS(=O)(=O)c1ncc(CN2CCN(C)CC2)n1CCc1ccccc1,38.7%
5,CN(Cc1ccccc1)CC(C)(C)NC(=O)c1ccc(C(N)=O)cn1,52.2%
6,O=C(NCC1(C(=O)O)CCC1)c1nnn(-c2ccc(F)cc2)c1C1CC1,20%
7,Cc1cccc(C2(C(=O)NC(C)Cn3ccnc3)CC2)c1 (stereo not drawn),35.9%
8,CS(=O)(=O)c1cccc(OCC(=O)N2CCCC2c2ccc[nH]2)c1 (stereo not drawn),61.6%
9,CCOc1ccccc1CNC(=O)N(CC)C(C)c1cccnc1 (stereo not drawn),-1.25%
10,CSCCCN1CCC(c2nnc(Cn3ccnc3)n2C2CC2)CC1,-79.3%
11,O=c1[nH]c2cn(-c3cccc(F)c3)c(=O)n2n1Cc1ccc(Cl)cc1,28.7%
12,c1ccc(CN2CCc3ncnc(-c4ccncc4)c3CC2)nc1,46.2%
13,O=C(C1CCCO1)N1CCC(n2cc(-c3ccc(F)cc3)nn2)CC1 (stereo not drawn),-10.9%
14,Cc1nn(C)c(C)c1C1CCCN1Cc1ccc(C(N)=O)cc1 (stereo not drawn),13.3%
15,Cc1ccc(C(=O)N2CCn3c(COCC4CC4)cnc3C2C)s1 (stereo not drawn),-3.24%
16,Cc1ncc2c(n1)CN(CC(=O)Nc1ccc(Cl)cn1)CC2,46.2%
17,Cc1ccc(NC(=O)CNc2ccccc2C(N)=O)c(C)c1,39.1%
18,O=C(CCc1nc2cc(Br)cnc2[nH]1)NCc1cccnc1,-2.92%
19,Cc1cc(N(C)C)nc(C2(C)CCCN2CC(N)=O)n1 (stereo not drawn),18.8%
20,Cc1cn[nH]c1C1COCCN1S(=O)(=O)c1cn[nH]c1 (stereo not drawn),23.2%
21,COc1ccccc1C(=O)N1CCCC1c1ncc2c(n1)CCNC2 (stereo not drawn),26.3%

row,SMILES,INHIBITION
1,CC(C)CN(Cc1ccsc1)C(=O)CCCn1cncn1,62.8%
2,Cc1cccc(-n2c(C)cc(C(=O)N3CCn4c(C)nnc4C3)c2C)c1,35.3%
3,CO[C@@H]1CC[C@H]2[C@H]1OCCN2C(=O)c1nn(C)c2ccccc12,-9.23%
4,CN1CCN(C(=O)Cc2ccc(S(=O)(=O)C(F)F)cc2)CC1,39.6%
5,CN(Cc1nc(C2CC2)no1)C(=O)c1cccc(CC2CCNCC2)c1,59.7%
6,CCN1CC2(CCN(CCOCCO)CC2)CC(c2ccccc2)C1=O (stereo not drawn),7.84%
7,COc1cc(CN(C)C(C)c2ccccn2)cc2c1OCO2 (stereo not drawn),58.6%
8,CC(C)OCCCNS(=O)(=O)c1ccc2c(c1)NC(=O)C(C)O2 (stereo not drawn),-4.87%
9,CN(Cc1nc(Cc2cccc(C(F)(F)F)c2)no1)C1CCCCC1,43.9%
10,COc1ccc(CN2CCC3(CC2)CC(CC(=O)NC(C)C)CO3)cc1 (stereo not drawn),18.6%
11,Cc1cc(C(=O)N2CCn3nc(C(=O)NC4CC4)cc3C2)nc(C)n1,34.2%
12,Cc1cc(F)ccc1N1CCCC(NC2CCOCC2)C1=O (stereo not drawn),21.3%
13,O=C(C1CCOC1)N1CCN(CC(F)(F)F)c2ccccc21 (stereo not drawn),34.2%
14,COCCNc1ncnc2c1CCN(C(=O)CC1CCC(=O)N1)CC2 (stereo not drawn),73.2%
15,Cc1ncc(C(=O)OCC2CCN(c3ccccc3)C2)s1 (stereo not drawn),58.5%
16,CSC(C)(C)CNC(=O)NC(c1nnc2n1CCC2)C(C)C (stereo not drawn),21.5%
17,Cc1noc(C)c1CN(C)C(=O)C1CCCc2ccccc21 (stereo not drawn),26.6%
18,COc1ccc(C2=NOC(CC#N)C2)cc1 (stereo not drawn),45.8%
19,COCCN(Cc1cnn(C)c1)c1nc2c(s1)c(C)nn2C,45.2%
20,CN1C(=O)[C@@H]2CC[C@H]1CN(c1ncnc3ccsc13)C2,-15.1%
21,CCS(=O)(=O)N1CCN(C(C)(C)CO)CC1,11%
